Assay results: ChEMBL document CHEMBL4513216, “Probing the Open Global Health Chemical Diversity Library for Multistage-Active Starting Points for Next-Generation Antimalarials” (ACS Infect Dis, 2020)
Hit rate of the full screen: of about 69,000 compounds, about 8,600 (12%) showed an effect of 50% or more. Only a selection was taken, and strong results are over-represented in it overall.

system: Plasmodium berghei; assay: Screen against P. berghei liver stage (PbLuc), transformed with Luciferase, at 10uM; assay type: functional, HepG2; conditions: tested at 10 uM

Structure (SMILES)	INHIBITION [%]
CCN1CCC2(CC1)CC(CC(=O)N(C)C)c1ccc(F)cc12 (stereo not given)	53
Cc1nc(CN2CCCC(NCc3csc(C(C)(C)C)n3)C2)no1 (stereo not given)	22.3
CCc1cnc2c(c1NCc1ccncc1)c(=O)n(C)c(=O)n2C	2.3
COC1(CNC(=O)c2cccc(C#N)c2)CCSC1 (stereo not given)	8.7
CCN(CC)c1nc(O)cc(C(C)n2ncc3ccccc3c2=O)n1 (stereo not given)	0.45
COC[C@@]12CCC[C@@H]1CN(C(=O)Cc1ccccn1)C2	39.4
Cc1nn(-c2ccccc2)c(C)c1-c1ccnc(N2CCC(O)CC2)n1	20.2
O=C(c1ccc[nH]1)N1CCC2(CCCN2Cc2cccnc2)CC1	4.02
Cc1nn(C)c(C)c1CNC(=O)CCn1ncc2c(Cl)cccc21	49.9
COCCNC(=O)[C@H]1C[C@@H]2CCN(c3ccccc3)C[C@H]2O1	10.5
Cn1ncc2c1CN(Cc1cccnc1)CC2COCC1CC1 (stereo not given)	53.5
COC1COC2(CCN(C(=O)c3ncccn3)CC2)C1 (stereo not given)	37.8
CC(C)c1cc(C(=O)N2CCOC3(CCNCC3)C2)no1	28.2
O=C(c1ccccn1)N1CCc2ncnc(N3CCOCC3)c2CC1	-64.5
Cc1ccc2nnc(C(=O)NCCCn3cccn3)nc2c1	26.8
Cc1cnccc1N1CCN(C(=O)CCCN2CCCCC2)CC1	21.7
CC(C)(C)c1ccc(S(=O)(=O)CCNC(=O)c2cnccn2)cc1	26.8
CCOc1c(F)cccc1C(=O)N(CC)C(C)c1ccncc1 (stereo not given)	31.2
N#CC1(NC(=O)c2c(F)ccc(OC(F)F)c2F)CCOCC1	-11.7
Cn1cc(-c2nc(C3CCN(S(C)(=O)=O)CC3)cc3c2ncn3C)cn1	15.7
O=C(Cc1ccccc1F)NCCN1CCOCC1	68.4
OCCN1CCOC2(CCCN(c3cccc(F)c3)C2)C1 (stereo not given)	43.8
CN(c1nc(Cn2cnccc2=O)cs1)C1CC1	55.5
O=C(c1ccc(CN2CCCC2)cc1)N1CCCC(n2cccn2)C1 (stereo not given)	11.7
CN(C)[C@@H]1CN(C(=O)c2cc3cccc(F)c3[nH]2)C[C@H]1O	-0.275
COCc1cc(N2CCOC(c3ccc(Cl)cc3)C2)ncn1 (stereo not given)	8.64
COC(=O)c1ccc(C2SC(C)=Nc3c2c(=O)[nH]n3C2CCCC2)cc1 (stereo not given)	76.3
CNc1ncccc1CN1CCN(C(C)=O)CC(C(N)=O)C1 (stereo not given)	-61.5

Structure (SMILES)	INHIBITION [%]
CCn1ncc(CN2CCCC(n3c(=O)oc4ccccc43)C2)c1C (stereo not given)	4.7
Cc1nc(CN2CCCN(c3nccs3)CC2)no1	-63.3
CCCn1nccc1-c1cnc(CC2CCN(C(C)=O)C2)cn1 (stereo not given)	19.3
CCn1cc(CN(C)Cc2cnn(-c3ccc(F)cc3)c2)cn1	17
CCn1ccnc1CN1CCN(c2cc(C)nc(C3CCCN3)c2)CC1 (stereo not given)	11.02
CC(C)N1CCC(CC(=O)NC(C(=O)O)c2cc(F)ccc2F)CC1 (stereo not given)	52.1
Cc1cc(NCCC(=O)NC2CCS(=O)(=O)C2)nc(-c2ccncc2)n1 (stereo not given)	15.7
Cc1nccc(N[C@H]2CN(CC(C)(C)N3CCOCC3)C[C@@H]2C2CC2)n1	-10.6
Cc1cc(C)c(C(=O)NC(c2nnc3n2CCNCC3)C(C)C)c(C)c1 (stereo not given)	37.7
O=C(Cn1cccn1)Nc1ccc(N2CCOCC2)cc1	68.9
Cc1ccc(CN(C)C(=O)c2scnc2C)cc1	-11.19
CN(Cc1ccc(Cl)s1)C(=O)CN(C)C1CCCc2ccccc21 (stereo not given)	85.9
CN(C)C(=O)[C@H]1C[C@H]2OCC[C@H]2N(CCOc2ccc(Cl)cc2)C1	1.48
Cc1cncc(C(=O)N2C[C@@H]3CN(S(C)(=O)=O)CCO[C@@H]3C2)c1	-7.24
CC(=O)N1CCN(C(=O)C(C)OCC(F)(F)F)CC1 (stereo not given)	-22.8
CC(C)N(C)Cc1cnc2n1CCN(C(=O)NC1CCCC1)C2	34.1
COCC(=O)N1C[C@@H](C)[C@](O)(C(C)C)C1	46.4
Cc1cc(S(C)(=O)=O)c(C)c(S(=O)(=O)NCC2CCC2)c1	54.4
O=c1c(NCc2ccccn2)c(NCC(O)CN2CCOCC2)c1=O (stereo not given)	50.8
CN1CCCCC[C@@H]2[C@@H]1[C@H](c1ccccc1)CN2C(=O)c1cccnc1	47.2
O=C(c1n[nH]cc1Cl)N1CCSCC1	-10.6
Cn1nnc2c1CCN(Cc1ccccc1)C2COCC1CC1 (stereo not given)	33.5
Cc1ccc(N(CCC#N)C(=O)CN2CCCC2c2ccsc2)cc1 (stereo not given)	3.45
CN(C)c1cc(C(=O)N2CCCN(Cc3cscn3)CC2)ccn1	20.1
CNC(=O)C(C)(C)NC(=O)c1cc(COc2ccccc2OC)[nH]n1	63.7
CC(C)c1cc(NC(=O)CN2CCC(N3CCNC3=O)CC2)on1	17.3
CC(C)Cn1ncc(C(=O)NS(=O)(=O)C2CCCC2)c1C1CC1	58.8
